A selection: hits, their analogues and other compounds. The true share with any hit is near 2.4%.
D2 ag-1: activates the human D2 dopamine receptor; P14416; HEK293 T-REx D2 cells, calcium flux agonist mode; activation, % at 2 µM; hit rate 0.53% among 340,000;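 active = activation over 3 SD above normal in the single-dose calcium agonist read, cut at about 30% in these data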; note: 0% is about no effect
Target sequence (P14416 whole entry, looked up): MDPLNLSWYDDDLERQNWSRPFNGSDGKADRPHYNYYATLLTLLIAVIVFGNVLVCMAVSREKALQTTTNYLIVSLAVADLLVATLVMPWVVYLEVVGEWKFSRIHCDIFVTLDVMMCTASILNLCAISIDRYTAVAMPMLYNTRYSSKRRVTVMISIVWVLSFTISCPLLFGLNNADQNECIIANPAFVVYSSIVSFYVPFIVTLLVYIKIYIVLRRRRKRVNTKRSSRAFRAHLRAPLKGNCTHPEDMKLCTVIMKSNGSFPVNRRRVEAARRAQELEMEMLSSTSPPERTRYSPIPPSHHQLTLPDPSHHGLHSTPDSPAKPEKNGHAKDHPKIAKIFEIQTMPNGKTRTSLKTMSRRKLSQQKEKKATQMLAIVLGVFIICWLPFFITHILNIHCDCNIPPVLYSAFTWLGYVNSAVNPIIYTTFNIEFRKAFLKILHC
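HEK293 Trex D2 cells, tetracycline-induced, o/n 30 C 5% CO2; no-wash Ca dye, RT 30–90 min; 10-cycle baseline, 23 nl cpd added, kinetic Ca read 180 s; agonist hits = positive Ca response.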
D2 ag-2: human D2 receptor agonism in beta-arrestin assay; DiscoveRx PathHunter D2 beta-arrestin, luminescence, 90 min; 100% = 57 uM dopamine signal; activation, % (test concentration not listed); hit rate 0.084% among 360,000; AID 624465; in the data active = activation above about 40%; inconclusive = between about 15% and that limit
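DiscoveRx PathHunter D2 beta-arrestin cells (2,100/well) attached overnight, then compound-stimulated 90 min at 37 C in HBSS/10 mM HEPES/0.1% Tween-20 buffer; beta-galactosidase complementation read by luminescence after 1 h at ambient temperature. Dopamine 57 uM final (EC100) as control.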
D2 PAM-1: positively modulates the human D2 dopamine receptor allosterically; P14416; AID 485347; HEK293 T-REx D2, calcium flux, EC20 dopamine potentiation; hit rate 0.34% among 340,000; potentiation, % at 10 µM;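 active = potentiation over 3 SD above the plate norm, cut at about 30% in these data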; note: 0% is about no effect
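Primary screen. Calcium kinetics in induced HEK293 T-REx D2 cells: compound pre-addition 180 s, EC20 dopamine, 180 s more.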
D2 PAM-2: potentiates the human D2 dopamine receptor allosterically. P14416. DiscoveRx D2 beta-arrestin cells, luminescence, 90 min; 100% = 57 uM dopamine signal. potentiation, % (no concentration beside the values). hit rate 0.23% among 360,000. AID 624464; in the data active = potentiation above about 50%; inconclusive = mostly about 30% to 49%
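PathHunter D2 cells, attached overnight at 37 deg C, received compound in DMSO plus dopamine at EC20 (50 nM final) for 90 min at 37 deg C. Beta-arrestin recruitment was read as luminescence after 1 h with detection reagent at ambient temperature.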
D2 antag: antagonists of human D2 dopamine receptor; P14416; HEK293 TREx D2 cells, calcium flux, dopamine EC80; inhibition, % at 10 µM; hit rate 2% among 340,000; AID 485344; in the data active = inhibition above about 30%; inactive = below that, where a call was filed; note: 0% is about no effect
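Read-out: kinetic calcium fluorescence (1 cycle/s) in inducible HEK293 T-REx D2 cells after an EC80 dopamine addition that followed 180 s compound preincubation. Loss of the dopamine response indicates antagonism.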
* = called active by the depositor; ? = inconclusive; / = not tested or not shown.

SMILES	D2 ag-1	D2 ag-2	D2 PAM-1	D2 PAM-2	D2 antag
Cc1ccc(CNS(=O)(=O)c2ccc(Cl)s2)cc1	/	-2	/	-12	/
COc1ccc2c(c1)c1c(c(=O)n(-c3cccc(C)c3)c(=O)n1CC(=O)NCc1ccc(C)cc1)n2C	1	/	-3	/	/
CC(C)C[C@H]1C(=O)N2CCC[C@H]2[C@]2(O)O[C@](NC(=O)C3C=C4c5cccc6[nH]c(Br)c(c56)C[C@H]4N(C)C3)(C(C)C)C(=O)N12 (stereo partly drawn)	/	52*	/	?	/
Cc1onc(-c2ccccc2)c1C(=O)N(CC(C)C)c1c(N)n(CC(C)C)c(=O)[nH]c1=O	/	-2	30*	-4	/
Brc1ccc(-c2cn3c(n2)SCC3)cc1	-1	3	19	-2	33*
Cc1ccccc1NCC(=O)N/N=C/C(Br)=C/c1ccccc1	-1	0	33*	-8	-6
CCC(C(=O)NCCc1ccc(OC)c(OC)c1)n1nc(C)n2c(cc3occc32)c1=O (stereo not drawn)	0	-2	-5	1	33*
Cc1cc(N2CCCCC2)nc(N)n1	69*	-5	-14	-7	60*
O=C(CNCc1cccs1)NC12CC3CC(CC(C3)C1)C2	30	14	-15	9	6
O=C(CCc1nc2ccccc2c(=O)[nH]1)Nc1ccc(N2CCCCC2)cc1	-5	1	-3	-10	77*
O=C(Nc1cccc(Cl)c1)c1ccc(NCCCN2CCOCC2)c([N+](=O)[O-])c1	-2	-2	3	-34	-10
CCN(CC)CCOc1c(C)cccc1Cl	0	1	-21	-2	62*
CC(C)CN1CCN(Cc2c[nH]c3ccccc23)CC1CCO (stereo not drawn)	0	-1	5	-4	-15
Cc1ccc(S(=O)(=O)Cc2ccc(C(=O)N3CCN(Cc4ccccc4)CC3)o2)cc1	-1	/	51*	/	-9
COc1ccc(NC(=S)NCC(c2cccnc2)N2CCOCC2)cc1 (stereo not drawn)	0	0	30*	0	10
CCOC(=O)c1ccc2c(c1)N(CC(=O)N1CCCCC1)C(=O)C(C)(C)O2	-1	-2	-6	-3	15
COc1ccc(-n2ncc3c(SCC(=O)OC(C)C)ncnc32)cc1	/	1	/	-3	/
CCCOC(=O)c1ccc(NC(=O)C2CC(=O)N(c3ccc(C)cc3)C2)cc1 (stereo not drawn)	0	/	/	/	/
CCOC(=O)NN1C(=O)c2ccccc2NC1c1ccccn1 (stereo not drawn)	1	-19	/	-10	38*
Brc1cccc(OCCCN2CCCCCC2)c1	0	1	-31	-23	14
COc1ccc(CCNCC(=O)Nc2ccc(C)c(S(=O)(=O)N(C)C)c2)cc1	2	-1	-5	-17	33*
O=C(c1c[nH]c2ccccc12)N1CCOCC1	2	-6	8	-8	-10
O=C(C1COc2ccccc2O1)N1CCc2ccccc21 (stereo not drawn)	0	0	5	26	35*
Cc1nn(CC(=O)NCCN2CCOCC2)c(=O)c2ccccc12	0	-4	1	-7	8
COc1cccc(NC(=O)Cn2c(CCC(=O)O)ccc2-c2ccccc2)c1	1	-4	34*	-6	4
SMILES	D2 ag-1	D2 ag-2	D2 PAM-1	D2 PAM-2	D2 antag
CCOc1cc(CN2CCN(CCOCCO)CC2)ccc1OC	0	-2	2	-8	-5
CC1O[C@@H](OC2C(O)C(O)C(CO)O[C@H]2OC2C[C@]3(C)C(CC(O)C4[C@@H]([C@]5(C)CC[C@@H](C(C)(C)O)O5)CC[C@]43C)[C@@]3(C)CCC(O)C(C)(C)C23)C(O)C(O)C1O (stereo partly drawn)	/	-3	/	-24	/
CCCC(=O)N1CCc2cc(OC)c(OC)cc2C1COc1ccccc1OC (stereo not drawn)	-1	1	10	-3	/
COc1cc2c(cc1OC)n(CC(=O)c1cccc(Cl)c1)c(=O)n1nc(CCn3nc(C)cc3C)nc21	0	/	-9	/	/
O=C(Nc1nc2ccccc2n1CCN1CCCC1)C1CCCCC1	-1	-5	-21	-37	22
COc1ccc(NC(=O)c2ccc(S(=O)(=O)N3CCCCCC3)cc2)c(OC)c1	-1	2	6	-3	-8
Cc1ccc(CSc2nncn3c2cc2sccc23)cc1	-2	/	3	/	/
Oc1ccc(C2=NN(c3ccccc3)C(c3ccc(F)cc3)C2)cc1 (stereo not drawn)	1	5	4	0	33*
COc1ccc(S(=O)(=O)O/N=C2\CCSc3ccc(C)cc32)cc1	0	12	3	72*	-4
CN1CCN(C(=O)c2c(O)c3cccc4c3n(c2=O)CC4)CC1	0	-3	-4	-2	5
COc1ccc(NC(=O)c2ccc(-c3ccccc3Cl)o2)cc1	-1	-3	-17	-25	42*
CC(OC(=O)c1ccc(NC(=O)CC#N)cc1)C(=O)NCCC1=CCCCC1 (stereo not drawn)	0	0	-3	4	38*
CCOC(=O)C1CCN(Cc2ccc(F)c(F)c2)CC1	7	0	-9	-15	6
Oc1ccc2ccccc2c1C1Nc2cccc3cccc(c23)N1	0	?	14	50*	-13
Cc1cc(C)cc(NC(=O)CSc2nnc(-c3cc4occc4n3C)n2-c2ccccc2C)c1	1	/	2	/	/
CCCC12CN3CCN(CC(C3)/C1=N\NC(=O)Nc1ccccc1)C2	1	2	1	0	54*
O=C(Nc1ccnn1C1CCN(CCCC2CCCC2)CC1)c1ccccc1Cl	5	-3	-16	-21	-26
Cc1cc(C(=O)NNC(=S)NC(C)c2ccccc2)c2ccccc2n1 (stereo not drawn)	-1	-13	5	-41	45*
O=C(O)/C=C/c1ccc([N+](=O)[O-])o1	1	14	2	2	18
C=CCOC(=O)c1cc(-c2ccc(/C=C3\C(=O)NC(=O)C(C#N)=C3C)o2)ccc1Cl	0	-1	-4	2	-14
CN(C)S(=O)(=O)c1ccc(N2CCCC2)c(C(=O)NNC(=O)COc2ccccc2F)c1	1	-1	-5	2	57*
COc1ccc(S(N)(=O)=O)cc1C(=O)NCCCN1CCN(c2ccc(C)cc2)CC1	1	-2	-19	-46	49*
O=C1N[C@@H](Cc2cnc[nH]2)C(=O)N2CCC[C@@H]12	2	-6	-1	-5	45*
CC(C)NC(=O)c1ccc(-n2nc(C(F)(F)F)c3c2CCCC3)cc1	-1	2	5	10	6

High-throughput results as filed in PubChem BioAssay.
